Source: PubChem (several laboratories)
Myeloid diff MLP: myeloid differentiation induction; ER-HoxA9 myeloid progenitors, lysozyme-GFP differentiation, flow cytometry; calls only at 10 µM; actives 1% (n = 360,000);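 active = normalized GFP-positive differentiation at or above the plate's own cutoff, the solvent-only control mean plus 3 SD; inconclusive = no clear call, values can overlap the other calls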;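 also: cells exposed to compound for four days before flow analysis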
CRFR2-BP antag: antagonists of CRF-binding protein/CRF-R2 receptor complex; HEK293 CRF-R2/CRF-BP, CRF-induced calcium fluorescence; actives 0.59% (n = 350,000); inhibition, % at 11.8 µM; AID 588475;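 active = inhibition of the ligand-induced calcium signal above about 50% at the single tested concentration, limit read from the data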
cardiac RTF act: cardiac RTF calcium sensitization; IANBD-labeled TnC RTF fluorescence at EC20 calcium; 0% EC20 calcium, 100% full calcium; actives 0.24% (n = 340,000); P19429+P45379; activation, % at 7.2 µM;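 active = activation above the mean over all tested compounds plus 3 SD, cut at about 30% in these data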;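 also: rise in fluorescence read as greater calcium sensitivity of cardiac thin filaments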
CRFR2-BP ag: agonists of human CRF-binding protein/CRF-R2 receptor complex; HEK293 CRF-R2/CRF-BP, calcium dye fluorescence (FLIPR); percent of saturating CRF peptide response; activation, % at 13.2 µM; actives 0.46% (n = 350,000);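 active = activation of at least 50%, plus an integration ratio under a set limit after plate pattern correction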
RTF Ca sens inh: cardiac RTF calcium desensitization; P19429+P45379; actives 0.12% (n = 340,000); inhibition, % at 7.15 µM; IANBD-labeled cardiac RTF, Ca2+ fluorescence;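 active = inhibition above the mean inhibition of all tested compounds plus 3 SD, cut at about 17% in these data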;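 also: assay run at fixed EC70 calcium of 1.6 mM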
Myeloid diff CP1: promotes myeloid progenitor differentiation | shares compounds with Myeloid diff MLP | ER-HoxA9 myeloid progenitors, GFP/Mac1 double-positive flow | calls only | actives 2% (n = 2,300) | AID 651706;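 active = share of green or green-and-red cells above 9 and 9% in run 1 or 4 and 3% in run 2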
GFP autofluor: compound fluorescence in myeloid differentiation counter-screen | fluorescence response, % (concentration not given with the values) | shares compounds with Myeloid diff MLP | ER-HoxA9 myeloid progenitors, no estrogen, GFP autofluorescence flow cytometry; vehicle wells 0%, positive control 100% | actives 7.4% (n = 2,300);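 active = over 5% cells positive for green fluorescent reporter, or over 2% positive for both it and APC stain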
Calls only. The list is not random: actives were taken first. Their share in the collection is about 2.2%.

COc1ccc(-c2cc(C(=O)N3CCCCCC3)c3ccccc3n2)c(OC)c1 was read as Myeloid diff MLP active, CRFR2-BP antag inactive, cardiac RTF act inactive, CRFR2-BP ag inactive, RTF Ca sens inh inactive, Myeloid diff CP1 inactive and GFP autofluor inactive.
CCOc1cccc(/C=N/NC(=O)c2cc(-c3cccn3C)n[nH]2)c1O was read as Myeloid diff MLP active, CRFR2-BP antag inactive, cardiac RTF act inactive, CRFR2-BP ag inactive, RTF Ca sens inh inactive, Myeloid diff CP1 inactive and GFP autofluor inactive.
Cc1oc(C(=O)O)cc1CSc1nnc(-c2ccccc2)n1C was read as Myeloid diff MLP inactive, CRFR2-BP antag inactive, cardiac RTF act inactive, CRFR2-BP ag inactive, RTF Ca sens inh inactive, Myeloid diff CP1 inactive and GFP autofluor inactive.
For Cc1cc(NC(=O)C(C)Sc2nnc(NCc3ccco3)s2)no1 (stereo not drawn) the results were Myeloid diff MLP active, CRFR2-BP antag inactive, cardiac RTF act inactive, CRFR2-BP ag inactive, RTF Ca sens inh inactive, Myeloid diff CP1 inactive and GFP autofluor inactive.
O=C(NC(=S)Nc1cccc(NC(=S)NC(=O)c2ccccc2)c1)c1ccccc1 was read as Myeloid diff MLP active, CRFR2-BP antag inactive, cardiac RTF act inactive, CRFR2-BP ag inactive, RTF Ca sens inh inactive, Myeloid diff CP1 inactive and GFP autofluor inactive.
`O=C(Nc1nc(-c2cccnc2)cs1)c1ccc(S(=O)(=O)N2CCOCC2)cc1` gave Myeloid diff MLP inactive, CRFR2-BP antag inactive, cardiac RTF act inactive, CRFR2-BP ag inactive, RTF Ca sens inh inactive, Myeloid diff CP1 inactive and GFP autofluor inactive.
For CCOc1ccc(CN2CCNC(=O)C2CC(=O)N(C)CC2CCOCC2)cc1 (stereo not drawn) the results were Myeloid diff MLP inactive, CRFR2-BP antag inactive, cardiac RTF act inactive, CRFR2-BP ag inactive and RTF Ca sens inh inactive.
For CCN(C(=O)CN1CCC(C(=O)OC)CC1)c1c(N)n(Cc2ccccc2)c(=O)[nH]c1=O the results were Myeloid diff MLP inactive, CRFR2-BP antag inactive, cardiac RTF act inactive, CRFR2-BP ag inactive and RTF Ca sens inh inactive.
S=C(NCC1CCCO1)Nc1ccccc1 (stereo not drawn) was read as Myeloid diff MLP inactive, CRFR2-BP antag inactive, cardiac RTF act inactive, CRFR2-BP ag inactive and RTF Ca sens inh inactive.
Screening O=C(Nc1ccc(N2CCN(C(=O)c3ccccc3F)CC2)cc1)c1cncc(Br)c1 returned Myeloid diff MLP inactive, CRFR2-BP antag inactive, cardiac RTF act inactive, CRFR2-BP ag inactive and RTF Ca sens inh inactive.
Screening Cn1c(C(=O)N2CCCC(C(=O)NCc3cccs3)C2)cc2sccc21 (stereo not drawn) returned Myeloid diff MLP active, CRFR2-BP antag inactive, cardiac RTF act inactive, CRFR2-BP ag inactive, RTF Ca sens inh inactive, Myeloid diff CP1 inactive and GFP autofluor inactive.
For C#Cc1ccc([C@H]2C=C(C(=O)NCc3nc4ccccc4[nH]3)O[C@@H](OCc3ccc(CO)cc3)C2)cc1 the results were Myeloid diff MLP inactive, CRFR2-BP antag inactive, cardiac RTF act inactive, CRFR2-BP ag inactive, RTF Ca sens inh inactive, Myeloid diff CP1 inactive and GFP autofluor inactive.
Screening Cc1ccc(NC(=O)CN(C)C(=O)COc2ccc(Br)cc2)cc1 returned Myeloid diff MLP inactive, CRFR2-BP antag inactive and CRFR2-BP ag inactive.
For N#Cc1cc(C#N)c(SCC(=O)N2CC(=O)Nc3ccccc32)nc1N the results were Myeloid diff MLP inactive, CRFR2-BP antag inactive, cardiac RTF act inactive, CRFR2-BP ag inactive, RTF Ca sens inh inactive, Myeloid diff CP1 inactive and GFP autofluor inactive.
Screening Cc1cc(C(=O)CN2C(=O)CCC2=O)c(C)n1Cc1ccccc1 returned Myeloid diff MLP active, CRFR2-BP antag inactive, cardiac RTF act inactive, CRFR2-BP ag inactive, RTF Ca sens inh inactive, Myeloid diff CP1 inactive and GFP autofluor inactive.
COC(=O)c1cc(Br)ccc1NC(=O)CSCc1c(C)noc1C was read as Myeloid diff MLP inactive, CRFR2-BP antag inactive, cardiac RTF act inactive, CRFR2-BP ag inactive and RTF Ca sens inh inactive.
For COc1ccc(CN(CC(O)COCc2ccccc2)S(=O)(=O)c2ccccc2Br)cc1OC (stereo not drawn) the results were Myeloid diff MLP inactive, CRFR2-BP antag inactive, cardiac RTF act inactive, CRFR2-BP ag inactive and RTF Ca sens inh inactive.
`N/C(=N\OC(=O)C12CC3CC(CC(C3)C1)C2)c1cccnc1` gave Myeloid diff MLP inactive, CRFR2-BP antag inactive, cardiac RTF act inactive, CRFR2-BP ag inactive, RTF Ca sens inh inactive, Myeloid diff CP1 inactive and GFP autofluor inactive.
Screening O=C(NN=C1CCCC1)c1sc2ccccc2c1Cl returned Myeloid diff MLP inactive, CRFR2-BP antag inactive, cardiac RTF act inactive, CRFR2-BP ag inactive and RTF Ca sens inh inactive.
COC(=O)c1ccc(NC(=S)NC2CCCCC2C)cc1 (stereo not drawn) was read as Myeloid diff MLP active, CRFR2-BP antag inactive, cardiac RTF act inactive, CRFR2-BP ag inactive, RTF Ca sens inh inactive, Myeloid diff CP1 inactive and GFP autofluor inactive.
Screening Cc1cccc(NS(=O)(=O)c2ccc(C)c(C(=O)NC3CCN(Cc4ccccc4)CC3)c2)c1 returned Myeloid diff MLP active, CRFR2-BP antag inactive, cardiac RTF act inactive, CRFR2-BP ag inactive, RTF Ca sens inh inactive, Myeloid diff CP1 inactive and GFP autofluor inactive.
For Cc1cccc(NC(=O)/C=C/c2ccc([N+](=O)[O-])s2)c1 the results were Myeloid diff MLP inconclusive, CRFR2-BP antag inactive, cardiac RTF act inactive, CRFR2-BP ag inactive and RTF Ca sens inh inactive.
For COc1cccc(NC(=O)N2CCCC2C(=O)NCc2ccco2)c1 (stereo not drawn) the results were Myeloid diff MLP inactive, CRFR2-BP antag inactive, cardiac RTF act inactive, CRFR2-BP ag inactive and RTF Ca sens inh inactive.
Screening COc1ccccc1COC(=O)C(NC(=O)c1ccc(C)cc1)C(C)C (stereo not drawn) returned Myeloid diff MLP inactive, CRFR2-BP antag inactive, cardiac RTF act inactive, CRFR2-BP ag inactive and RTF Ca sens inh inactive.
For COc1ccccc1S(=O)(=O)Cc1ccc(C(=O)NCc2ccco2)o1 the results were Myeloid diff MLP inactive, CRFR2-BP antag inactive, cardiac RTF act inactive, CRFR2-BP ag inactive and RTF Ca sens inh inactive.
Screening CC(=O)Nc1cccc(-c2cc(N3CCN(CCO)CC3)n3nccc3n2)c1 returned Myeloid diff MLP inactive.
CCOc1ccc(N(CC(=O)N2CCN(Cc3ccccc3)CC2)S(C)(=O)=O)cc1 was read as Myeloid diff MLP inactive, CRFR2-BP antag inactive, cardiac RTF act inactive, CRFR2-BP ag inactive and RTF Ca sens inh inactive.
For CSc1ccccc1OCc1cc(C(=O)N2CCc3c(Cl)cccc3C2)no1 the results were CRFR2-BP antag inactive, cardiac RTF act inactive, CRFR2-BP ag inactive and RTF Ca sens inh inactive.
